# Assay results published in PubChem BioAssay AID489025 (Southern Research Specialized Biocontainment Screening …, 2010).
# Screen size: about 2,300 compounds; about 790 (34%) were called active. Some of the results follow. Entries with a potency or affinity are not part of this list. A number with no mark means an inactive call. How the calls were made is not given here.
# Test: THP-1 cell cytotoxicity, dose response, cytotoxicity control for non-replicating M. tuberculosis project (AID 489025)
# Details: THP-1 cell viability; series mostly up to 40 µM; viability: at the top concentration
row,SMILES,viability [%]
1,CCOC(=O)CN1NC2(CCC(C)CC2)NC1=S (stereo unspecified),86.5
2,CCc1cc(C(c2ccncc2)N2CCN(C)CC2)c(NC(=O)c2ccccc2)s1 (stereo unspecified),106
3,CCc1ccc(NC(=O)C(=O)NNC(=O)c2cccc(OC)c2)cc1,77.2
4,Cc1ccc(C(=O)Oc2cccc(-n3cnnn3)c2)cc1,87.2
5,COC(=O)COc1ccc(-c2ccc(F)cc2)cc1C=O,87.1
6,Cc1ccc(CCC(=O)Nc2ccc([N+](=O)[O-])cc2)o1,106
7,Cc1ccc(CCC(=O)Nc2cc(Cl)ccc2Cl)o1,95.1
8,O=[N+]([O-])c1ccc(/C=N/NS(=O)(=O)c2ccc(Cl)cc2)o1,90
9,Cc1ccc(OCC(=O)N/N=C/c2ccc([N+](=O)[O-])o2)cc1,100
10,COc1ccc(/C=N/NC(=O)C(=O)NCc2cccnc2)cc1OC,117
11,Cc1ncsc1CCOC(=O)c1ccc([N+](=O)[O-])cc1,88.5
12,Oc1ccc(Br)cc1-c1ccn[nH]1,94.1
13,CCCCNC(=O)COC(=O)c1cc(F)c(F)cc1Cl,125
14,C=Cc1cccc(NC(=O)COc2ccccc2)c1,90.2
15,Cc1nn(-c2ccccc2)nc1C(=O)c1c(C)[nH]n(-c2ccccc2)c1=O,84.6
16,CCC(C)c1ccc(O)c(/C=N/O)c1 (stereo unspecified),94.4
17,O=[N+]([O-])c1cc2oc3c(c2c(C=NCc2ccccc2)c1O)CCCC3,118
18,O=C(N/N=C/C=C/c1ccco1)c1ccncc1,96.7
19,Nc1ccc(C(=O)N/N=C\C=C\c2ccc([N+](=O)[O-])cc2)cc1,118
20,O=C(COC(=O)CCC(=O)c1ccc(F)cc1)Nc1ccc(F)cc1F,110
21,COc1cccc(OC(=O)c2cc3ccccc3oc2=O)c1,101
22,CCC(=O)N1CCN(c2cc3c(cc2F)c(=O)c(C(=O)O)cn3CC)CC1,119
23,CC(C)OC(=O)CCCCCN1C(=O)CSC1=S,106
24,O=C(OCC#CCSc1nnc(-c2ccccc2)o1)c1ccco1,91.4
25,COC(=O)CCCCCN1C(=O)/C(=C\c2ccncc2)SC1=S,75.8

row,SMILES,viability [%]
1,Cc1ccc(C(=O)c2cncc(Br)c2)cc1,86.4
2,CCCCN1C(=O)C2(NNc3ccccc3O2)c2ccccc21 (stereo unspecified),77.2
3,COC(=O)COc1ccc2c(=O)c(Oc3ccccc3)c(C)oc2c1,113
4,O=C(NNc1ccc([N+](=O)[O-])cc1)C1CC2CCCC(C1)C2=O (stereo unspecified),124
5,NC(N)=N/N=C/c1cc([N+](=O)[O-])ccc1O,119
6,O=C(C/C=N\OCc1ccc([N+](=O)[O-])cc1)Nc1ccc(Br)cc1,91.5
7,O=C(NCC1CCCCC1)c1ccc([N+](=O)[O-])cc1,112
8,CCCC(=O)Nc1cccc(-c2nc3ccccc3c(=O)o2)c1,110
9,C#CCOc1coc(COC(=O)c2ccccc2)cc1=O,93.3
10,CC1C/C(=N/N2C(=O)CSC2=S)CC(C)(C)C1 (stereo unspecified),127
11,CCCCCCC1CC(C)(C(=O)CNc2nncs2)OC1=O (stereo unspecified),115
12,CC1=NN(C(=O)c2csc(C)c2C)C(O)(C(F)(F)F)C1 (stereo unspecified),90.6
13,Nc1cccn2c(-c3ccc(Cl)cc3)cnc12,89.2
14,Cc1ccc(C(=O)Nc2nccs2)cc1,78.5
15,CCN1CCN(C(=O)CN(Cc2ccccc2)S(C)(=O)=O)CC1,85.7
16,C/C(=N\NC(=O)c1cc([N+](=O)[O-])cc([N+](=O)[O-])c1)c1ccco1,93
17,CC(C)c1ccc(C2=C(O)c3ccccc3C(=O)C2=O)cc1,112
18,N#CC1=C(N)Oc2n[nH]c(-c3cccnc3)c2C1c1ccc([N+](=O)[O-])o1 (stereo unspecified),114
19,CCCc1cc(C(=O)Nc2ccccc2SC)no1,103
20,CCOC(=O)c1c(C)nc2cc(C)ccn12,91.3
21,Cc1c(-c2ccc(Br)cc2)nc2ccccn12,85.7
22,c1ccc(-c2noc(CC3CCCCC3)n2)nc1,112
23,CCCCCC1CC(CC(=O)NC(=S)Nc2ccc([N+](=O)[O-])cc2)C(=O)O1 (stereo unspecified),104
24,O=C(N/N=C/c1ccc[nH]1)c1ccc(Cl)cc1,87.8
25,Cc1ccc(-c2nnc(NC3CCCC3)s2)cc1,98.3

row,SMILES,viability [%]
1,CCOC(=O)COc1cc(N)c(Cl)cc1Cl,103
2,CCCCc1ccc(NS(=O)(=O)c2c(C)n(C)c(=O)n(C)c2=O)cc1,81
3,CN1CCN(/N=C/c2ccc(-c3ccc([N+](=O)[O-])cc3Cl)o2)CC1,81.4
4,c1ccc(-c2nnc(SCc3cn4ccsc4n3)o2)cc1,111
5,COC(=O)[C@@H](NC(=O)c1cc(COc2cncc(Cl)c2)on1)c1ccccc1,97.6
6,CCCCCCOc1ccc(C(=O)O)cc1C#N,104
7,N#CC(C(=O)NCc1ccco1)c1nc2ccccc2nc1N1CCOCC1 (stereo unspecified),94.4
8,CCOC(=O)C1CCN(c2nc3cc(OC)ccc3cc2C#N)CC1,104
9,Cc1ccc(C)c(NC(=O)COC(=O)c2cc3ccccc3oc2=O)c1,89.2
10,CC(C)OC(=O)COc1ccc(-c2ccccc2)cc1,113
11,CC(NC(=O)COc1ccc(-c2ccccc2)cc1)C1CCCO1 (stereo unspecified),88.7
12,COC(=O)c1ccc(CSc2nnc(-c3ccncc3)o2)o1,98.5
13,COCCCn1c(=NC(=O)c2ccccc2)c(C#N)cc2c(=O)n3cccc(C)c3nc21,116
14,O=C(COC(=O)c1ccccn1)Nc1cccc(Cl)c1Cl,114
15,O=C(Nc1ccn(Cc2ccccc2)n1)c1ccc(F)cc1,103
16,CN(CCCCOc1ccc(F)cc1)Cc1ccccc1,96.6
17,C=CCN=C1SC(CC)C(=O)N1S(=O)(=O)c1ccc(C)cc1 (stereo unspecified),91.8
18,Cc1ccc(Sc2ccc(/C=C3/C(=O)NN(c4ccccc4)C3=O)o2)cc1,73.6
19,Cc1ccc(N=Nc2c(C)[nH]n(C(N)=S)c2=O)cc1C,93.5
20,O=[N+]([O-])c1ccccc1C1Nc2cccc3cccc(c23)N1,110
21,CCOc1ccc(NCC(=O)c2ccc(C)cc2)cc1,85.8
22,Cc1cc(/C=N\NC(=O)c2cccs2)c(C)n1-c1ccc2ncccc2c1,76.3
23,NC(N)=N/N=C/c1cccc([N+](=O)[O-])c1O,103
24,Cc1cccc(Cc2cnc(NC(=O)C3=NCCN3)s2)c1,86.2
25,COc1cc(/C=C2/C(=O)NN(c3ccc(Cl)cc3)C2=O)ccc1OC(=O)c1ccco1,102

row,SMILES,viability [%]
1,O=C(CCC1CCCCC1)NCc1ccc(F)cc1,119
2,COC(=O)C1CC(=O)N(c2ccc(OCc3ccccc3Cl)cc2)C1 (stereo unspecified),96.5
3,Cc1nnc(N/N=C/c2ccc(-c3ccccc3F)o2)n1N,95.5
4,CN1C(c2ccccc2)CC(=NO)CC1c1ccccc1 (stereo unspecified),90.4
5,CC(CN1CCOCC1)OC(=O)c1ccc2c(c1)OCCO2 (stereo unspecified),111
6,O=C(COC(=O)Cc1ccc(Br)cc1)Nc1ccc(N2CCOCC2)cc1,122
7,Cc1[nH]n2c(=O)c3c(nc2c1-c1ccccc1)CCCC3,80.8
8,N/C(=N\OC(=O)CC1CCCCC1)c1ccncc1,96.5
9,CCOC(=O)CN(C#N)c1nc(N(C)C)nc(N(C)C)n1,111
10,O=C(N/N=C/c1ccc[nH]1)c1ccc2c(c1)OCO2,105
11,O=C(N/N=C/c1coc2ccccc2c1=O)c1ccc(Cl)cc1,116
12,CCOc1ccc(/C=N/OCC(=O)Nc2ccc3c(c2)OCO3)cc1,102
13,O=C(COc1ccc(F)cc1)Nc1ccc2c(c1)OCCO2,92.6
14,O=C(NCCc1c[nH]c2ccccc12)c1cc2ccccc2oc1=O,113
15,Cc1nnc(SCCC(=O)Nc2ccc(Cl)cc2)o1,118
16,O=C(Cc1ccccc1)Nc1ccc(C(=O)NCC2COc3ccccc3O2)cc1 (stereo unspecified),90.7
17,O=C(Nc1ncc2c(n1)-c1ccccc1OC2)c1ccc(F)cc1,104
18,O=C(COC(=O)CCc1c[nH]c2ccccc12)NCc1ccc2c(c1)OCO2,118
19,COc1ccc(OC(=O)CCc2c[nH]c3ccccc23)cc1,104
20,O=C(COC(=O)CCc1c[nH]c2ccccc12)NCc1ccc(Cl)cc1,111
21,N#Cc1ccc(COC(=O)CCc2c[nH]c3ccccc23)cc1,102
22,Cc1cc(C)c2sc(NC(=O)C3=COCCO3)nc2c1,89.5
23,O=c1cc(-c2ccncc2)oc2c1ccc1ccccc12,82.8
24,Cc1ccc(N/N=C2\CS(=O)(=O)N(C)c3ccsc32)cc1,102
25,CCCCOC(=O)C1CCCC(C(=O)OCCCC)N1 (stereo unspecified),111

row,SMILES,viability [%]
1,CCN1CCC(=NNC(=O)c2ccco2)CC1,124
2,CCOC(=O)c1ccc(N=CC2=C(O)CC(C)(C)CC2=O)cc1,112
3,CCCn1nnnc1NC(=O)c1cc(Cl)ccc1Cl,93.2
4,CCCn1nnnc1NC(=O)COc1ccc(Br)cc1,118
5,CCOC(=O)C(C)Oc1cc(Cl)c(C=O)cc1OC (stereo unspecified),108
6,CSc1ccc(N=Nc2c(C)[nH]n(C)c2=O)cc1,76.7
7,Cc1ccc(N=Nc2c(C)[nH]n(C(N)=S)c2=O)cc1,99.2
8,CCc1cc2c(=O)n(C(C)C(=O)OC3CCCCC3)cnc2s1 (stereo unspecified),87.5
9,CC1CCCN(CCCOc2ccc([N+](=O)[O-])cc2)C1 (stereo unspecified),97.9
10,CC(C)(C)C(=O)COc1ccccc1[N+](=O)[O-],97.3
11,COc1ccccc1OCCNC(=O)c1cc([N+](=O)[O-])cc([N+](=O)[O-])c1,103
12,Cc1cccc(NC(=O)CCSc2nnc(Cc3ccccc3)o2)c1,100
13,CCN1C(=O)CC(N2CCC(c3nc4ccccc4[nH]3)CC2)C1=O (stereo unspecified),112
14,CCOC(=O)C(=CNNc1cccc(Cl)c1)C(=O)OCC,107
15,Cc1ccc2c(c1)c1c3n2CCN=C3CCC1,83.9
16,Cc1ccc2[nH]c3c(c2c1)CCCC3NCCO (stereo unspecified),88.9
17,OCC1(CCOc2ccccc2)CCN(Cc2cc(Cl)ccc2O)CC1,113
18,COc1ccc(C2(O)CCN(CCCCOc3ccccc3)CC2)cc1,95.7
19,COc1cc(NCCC(=O)c2cccs2)c(OC)cc1Cl,108
20,Cc1cc(=O)n2cccc(O)c2n1,85.4
21,CC(C)(C)c1ccc(NC(=O)COc2ccc(-n3ccnc3)cc2)cc1,70.6
